Assay outcomes (PubChem)
ALR H2O2 inh – inhibitors of human ALR sulfhydryl oxidase, primary screen, biochemical, H2O2 detection, HRP-luminol luminescence, single point; FAD-linked sulfhydryl oxidase ALR (Homo sapiens), P55789; purified ALR, DTT oxidation; inhibition, % (no concentration beside the values); 290,000 compounds, 3.8% hits; AID 485317, 2010;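 active = mean replicate inhibition above about 79%, with every replicate also reaching it, limit read from the data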
Target sequence (P55789 whole entry, looked up): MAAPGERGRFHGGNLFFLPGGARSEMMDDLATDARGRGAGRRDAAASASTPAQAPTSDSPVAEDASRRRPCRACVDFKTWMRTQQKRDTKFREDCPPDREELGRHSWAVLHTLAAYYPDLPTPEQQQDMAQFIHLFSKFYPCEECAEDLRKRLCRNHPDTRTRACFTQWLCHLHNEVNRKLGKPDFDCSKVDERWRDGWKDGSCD
AI-2 QS mod – Vibrio harveyi AI-2 quorum sensing modulators, primary screen, JMH597 strain, luminescence/OD600 ratio; Vibrio harveyi JMH597 AI-2 luminescence/OD600 ratio, 9 h; stronger effect = lower value; strain lacks LuxN and CqsS sensors; 0 = neutral-control median; activity change, % at 7.5 µM; 300,000 compounds, 0.4% hits; AID 2094, 2009; in the data active = activity change below about -75%, passing the limit was not always enough;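 note: luminescence divided by OD600 gain over 9 h not by final OD600 alone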
PREPL inhibitor – PREPL enzyme inhibitors, primary screen, biochemical, fluorescence polarization | recombinant PREPL, fluorescence polarization activity-based probe | inhibition, % at 5.96 µM | 320,000 compounds, 0.68% hits | AID 2751, 2010; in the data active = inhibition above about 43%;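 note: 0% = enzyme with DMSO and 100% = wells lacking enzyme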
CHT block – inhibitors of human choline transporter CHT. High affinity choline transporter 1 (Homo sapiens), Q9GZV3. CHT-expressing cells, membrane potential dye, choline response; stronger effect = lower value. B-score at 10 µM. 310,000 compounds, 0.86% hits;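 active = B-score over 3 SD under the library average, and starting fluorescence ratio not unusually high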;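 note: choline stimulus applied at its EC90 after an EC20 pre-addition; B-score computed on integrated fluorescence ratio after choline addition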
CHT allo act – CHT positive allosteric modulators, primary screen, cell-based, membrane potential dye, choline EC20; High affinity choline transporter 1 (Homo sapiens), Q9GZV3; CHT-expressing cells; stronger effect = higher value; LV-AA mutant CHT in HEK293 cells; B-score at 10 µM; 310,000 compounds, 0.49% hits;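 active = initial fluorescence not abnormally high and integrated response B-score, plate-corrected, over 3 SD above library mean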
* hit, by the source's call. An excerpt weighted towards active compounds, which were near 5% of everything screened.

Screening Cc1ccc(NC(=O)CCC(=O)NNC(=O)c2ccccc2Cl)c(C)c1 returned ALR H2O2 inh -8.0, AI-2 QS mod 7.4, PREPL inhibitor 1.6, CHT block inactive and CHT allo act inactive.
Screening CCN(CC)c1ccc(NC(=O)CCCCCN2C(=O)c3ccccc3C2=O)cc1 returned ALR H2O2 inh 98.9*, AI-2 QS mod 12.2, PREPL inhibitor 4.4, CHT block inactive and CHT allo act inactive.
Screening CN1CCc2c(sc3nc(SCC(=O)N4CCOCC4)n(-c4ccc(Cl)cc4)c(=O)c23)C1 returned ALR H2O2 inh 98.2*, AI-2 QS mod 20.0, PREPL inhibitor 24.5, CHT block inactive and CHT allo act inactive.
Cn1cc(C(=O)NCCN2CCN(c3cccc(Cl)c3)CC2)c2c3ccccc3n(C)c2c1=O was read as ALR H2O2 inh -1.2, AI-2 QS mod 24.0, PREPL inhibitor 45.9*, CHT block inactive and CHT allo act inactive.
O=C(c1ccc(Cn2cc(Br)cn2)cc1)N1CCN(c2ccccc2)CC1 was read as ALR H2O2 inh -0.3, AI-2 QS mod 22.8, PREPL inhibitor 18.1, CHT block inactive and CHT allo act inactive.
Screening CC(=O)Nc1ccc(O)cc1 returned ALR H2O2 inh 99.4*, PREPL inhibitor 1.0, CHT block inactive and CHT allo act inactive.
`C[C@@H]1O[C@@H](O[C@H]2[C@H](O)[C@@H](O)[C@H](Oc3c(-c4ccc(O)c(O)c4)oc4cc(O)cc(O)c4c3=O)O[C@@H]2CO)[C@H](O)[C@H](O)[C@H]1O` gave ALR H2O2 inh 96.1* and PREPL inhibitor 12.2.
Screening CCOC(=O)c1c(NC(=O)CCc2ccc(CC)o2)sc(C)c1C returned ALR H2O2 inh 97.5*, AI-2 QS mod 11.1, PREPL inhibitor 12.4, CHT block inactive and CHT allo act inactive.
O=C1NN(c2ccc(F)c(Cl)c2)C(=O)/C1=C\c1cccc(OC(=O)c2cccs2)c1 was read as ALR H2O2 inh -8.8, AI-2 QS mod 9.5, PREPL inhibitor 31.1, CHT block inactive and CHT allo act inactive.
For COc1ccccc1-c1nc(C(=O)NCC2CCCO2)cc2c1[nH]c1ccccc12 (centres undefined) the results were ALR H2O2 inh 98.2*, AI-2 QS mod 7.7, PREPL inhibitor -0.6, CHT block inactive and CHT allo act inactive.
`COc1cccc(-c2nc(CS(=O)CC(=O)NCc3ccccc3)c(C)o2)c1` (centres undefined) gave ALR H2O2 inh 99.6*, AI-2 QS mod 7.3, PREPL inhibitor 11.6, CHT block inactive and CHT allo act inactive.
Screening CN(C)c1ccc(NS(=O)(=O)c2ccc(-c3csnn3)cc2)cc1 returned ALR H2O2 inh 98.8*, AI-2 QS mod -10.8, PREPL inhibitor 7.5, CHT block inactive and CHT allo act inactive.
`Cc1nnc(SCC(=O)Nc2ccc(Br)cn2)[nH]c1=O` gave ALR H2O2 inh 98.9*, AI-2 QS mod 35.2, PREPL inhibitor 10.5, CHT block inactive and CHT allo act inactive.
For Cc1ccc(C(=O)CSc2ncnc3ccccc23)o1 the results were ALR H2O2 inh 98.7*, AI-2 QS mod 14.2, PREPL inhibitor -4.0, CHT block inactive and CHT allo act inactive.
`COc1ccc(NS(=O)(=O)c2ccc(N3CCCCC3)c(N)c2)cc1` gave ALR H2O2 inh 4.3 and PREPL inhibitor 18.2.
CCOc1ccc(N(C)S(=O)(=O)c2ccc(-c3cc(C)no3)s2)cc1 was read as ALR H2O2 inh -7.8, AI-2 QS mod 25.3, PREPL inhibitor -35.3, CHT block inactive and CHT allo act inactive.
Cc1ccnc(NS(=O)(=O)c2ccc(NC(=O)C3CCCNC3=O)cc2)n1 (centres undefined) was read as ALR H2O2 inh -4.2, AI-2 QS mod 15.6, PREPL inhibitor 0.8, CHT block inactive and CHT allo act inactive.
O=C(COc1ccccc1F)OCC(=O)c1ccc([N+](=O)[O-])cc1 was read as ALR H2O2 inh 79.2* and PREPL inhibitor 13.2.
C[C@@H]1O[C@@H](Oc2c(-c3ccc(O)c(O)c3)oc3cc(O)cc(O)c3c2=O)[C@H](O)[C@H](O)[C@H]1O was read as ALR H2O2 inh 98.8* and PREPL inhibitor 18.7.
CN(C)c1ccc(NS(=O)(=O)c2ccc(Cl)cc2)cc1 was read as AI-2 QS mod -7.7, PREPL inhibitor 9.7, CHT block inactive and CHT allo act inactive.
Screening O=C(CSC1=NS(=O)(=O)c2ccccc21)Nc1ccccc1 returned ALR H2O2 inh 98.7*, AI-2 QS mod 51.9, PREPL inhibitor 6.9, CHT block inactive and CHT allo act inactive.
For CCCCc1c(O)c2ccccc2[nH]c1=O the results were AI-2 QS mod 24.4, PREPL inhibitor 3.6, CHT block inactive and CHT allo act inactive.
`Cc1nc2ccc(NC(=O)c3ccccc3)cc2s1` gave ALR H2O2 inh 1.0, AI-2 QS mod 10.4, PREPL inhibitor 11.2, CHT block inactive and CHT allo act inactive.
Screening CC(=O)N1CCC(=NNC(=O)c2cc3ccccc3cc2O)CC1 returned ALR H2O2 inh 43.8, AI-2 QS mod 25.1, PREPL inhibitor 11.0, CHT block inactive and CHT allo act inactive.
COc1cccc(NC(=O)CNC(=O)c2ccc(C)o2)c1 was read as ALR H2O2 inh -5.7, AI-2 QS mod 2.1, PREPL inhibitor -7.4, CHT block inactive and CHT allo act inactive.
`CCCCC(=O)Nc1ccc(C2C(=O)c3ccccc3C2=O)cc1` gave ALR H2O2 inh 34.9, AI-2 QS mod 0.6, PREPL inhibitor -8.3, CHT block inactive and CHT allo act inactive.
For COCCn1c(CCc2ccccc2)n[nH]c1=S the results were ALR H2O2 inh 85.2*, AI-2 QS mod 6.6, PREPL inhibitor 19.4, CHT block inactive and CHT allo act inactive.
Cc1ccc(OCCCCNC(C)c2ccccc2)c(C)c1 (centres undefined) was read as ALR H2O2 inh -1.3, AI-2 QS mod 12.6, PREPL inhibitor -11.1, CHT block inactive and CHT allo act inactive.
`O=C(CSc1ccc([N+](=O)[O-])cn1)Nc1ccc2c(c1)OCO2` gave ALR H2O2 inh -4.8, AI-2 QS mod 23.6, PREPL inhibitor 4.7, CHT block inactive and CHT allo act inactive.
COc1ccc2c(c1)C(=NO)c1cc(OC)ccc1-2 was read as ALR H2O2 inh 96.1*, AI-2 QS mod 11.3, PREPL inhibitor 5.5, CHT block inactive and CHT allo act inactive.
For CCCS(=O)(=O)N1CCC(C(=O)NCCCN(CC)c2cccc(C)c2)CC1 the results were ALR H2O2 inh 15.8, PREPL inhibitor 10.0, CHT block inactive and CHT allo act inactive.
Cn1nc(C(C)(C)C)cc1NC(=O)Nc1cc(Cl)cc(Cl)c1 was read as ALR H2O2 inh 55.0, AI-2 QS mod 32.9, PREPL inhibitor -19.2, CHT block inactive and CHT allo act inactive.
